In PubChem BioAssay:
The other results are listed elsewhere or left out. The source made the active and inactive calls.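 The calls were made as follows, unless noted: active = GFP response above 150% of the DMSO level; inconclusive = fewer than 70 events counted for a yeast strain; inactive = the rest.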

Columns and labels:
[1] = RPL19A-GFP modulators, yeast TOR pathway, confirmation, cell-based, S. cerevisiae, flow cytometry, cherry picks, mother/daughter gates (AID 2270;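 active = GFP response below 50% of the DMSO control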); settings: S. cerevisiae RPL19A-GFP strain, 3 h, at 10 µM, stronger effect = lower value, 100 = same GFP as DMSO wells
[2] = LAP4-GFP expression modulators in yeast, confirmation, cell-based, cherry picks, flow cytometry, mother/daughter gates (AID 2271;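 active = GFP response above 150% of the DMSO control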;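 also: ratio of sample to DMSO plate mean so 100% equals DMSO level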); settings: S. cerevisiae LAP4-GFP strain, 3 h, at 10 µM, stronger effect = higher value, 100 means same as DMSO control
[3] = modulators of MEP2-GFP levels in yeast, confirmation, S. cerevisiae, flow cytometry GFP, cherry picks (AID 2272;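 active = GFP response above 150% of the DMSO control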;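 also: ratio of well signal to plate DMSO mean so 100% equals DMSO level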); settings: S. cerevisiae MEP2-GFP strain, 3 h, at 10 µM, stronger effect = higher value
[4] = AGP1-GFP expression modulators, hit retest, confirmation, cell-based, flow cytometry, S. cerevisiae, cherry picks (AID 2273);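 also: median GFP channel fluorescence over the whole cell population gate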; settings: S. cerevisiae AGP1-GFP strain, 3 h, at 10 µM
[5] = modulators of CIT2-GFP expression in yeast, confirmation, S. cerevisiae, GFP fusion, cherry picks, mother/daughter gates (AID 2274); settings: S. cerevisiae CIT2-GFP strain, flow cytometry, 3 h, at 10 µM, stronger effect = higher value
[6] = compound autofluorescence in yeast s288c, dose response, artefact control for yeast TOR pathway GFP screen, s288c strain (AID 2757;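 active = fluorescence span over the dose series, or activity score, above about 33, limit read from the data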;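 also: thousands of bead-calibrated equivalent soluble fluorophore molecules from median cell fluorescence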); settings: S. cerevisiae s288c, 520 nm autofluorescence, flow cytometry, 3 h; at 33 µM; stronger effect = higher value; zero means same as solvent-only cells
[7] = measured here: daughter cell gate
[8] = measured here: mother cell gate
[9] = measured here: mother cell gate response
[10] = measured here: daughter cell gate response

Row | SMILES | GFP response vs DMSO [1] | GFP response vs DMSO [1, 7] [%] | GFP response vs DMSO [1, 8] [%] | GFP response relative to DMSO [2] | GFP response relative to DMSO [2, 9] [%] | GFP response vs DMSO [3] | GFP response, % of DMSO [4] | GFP response, % of DMSO [5] | GFP response, % of DMSO [5, 7] [%] | GFP response, % of DMSO [5, 8] [%] | GFP response relative to DMSO [2, 10] [%] | fluorescence change (kMESF span) [6]
1 | CC(C)(C)C(=O)NC(=S)NNC(=O)c1ccc(-c2ccccc2)cc1 | 116% (inactive) | 84.5 | 104 | 228% (active) | 209 | 141% (inactive) | 129% (inactive) | 132% (inactive) | 99.3 | 113 | – | –
2 | Cc1ccc(/C=C2/C(=O)ON=C2c2ccccc2)o1 | 90.4% (inactive) | 87.7 | 82.8 | 250% (active) | 219 | 129% (inactive) | 88.4% (inactive) | 92.1% (inactive) | 90.9 | 77 | – | –
3 | CCCNC(=O)COC(=O)c1ccc(S(=O)(=O)N2CCCC2)cc1 | 97.2% (inactive) | 89.4 | 88.1 | 94.9% (inactive) | – | 98.8% (inactive) | 99.8% (inactive) | 99.7% (inactive) | 90.5 | 78.8 | 82.6 | –
4 | Cc1cc(C)c(S(C)(=O)=O)c(S(=O)(=O)c2ccc(Cl)cc2)n1 | 100% (inactive) | 100 | 100 | 99.2% (inactive) | 99.3 | 98.3% (inactive) | 100% (inactive) | 103% (inactive) | 103 | 101 | 97.6 | –
5 | O=C(/C=C/Sc1ncn[nH]1)c1ccc(Cl)cc1 | 106% (inactive) | 106 | 99.8 | 213% (active) | 214 | 114% (inactive) | 89.5% (inactive) | 110% (inactive) | 108 | 104 | 198 | 2.12 (inactive)
6 | Nc1ccccc1SC(C[N+](=O)[O-])c1ccccc1 (stereo unspecified) | 93.3% (inactive) | 96.3 | 87.6 | 173% (active) | 169 | 112% (inactive) | 112% (inactive) | 92.2% (inactive) | 100 | 81.8 | 170 | 0.62 (inactive)
7 | O=C(c1ccc(Cl)c([N+](=O)[O-])c1)N1CCN(c2ccccc2)CC1 | 99.4% (inactive) | 101 | 96.7 | 116% (inactive) | 111 | 102% (inactive) | 97.8% (inactive) | 95.5% (inactive) | 101 | 92.6 | 114 | 2.52 (inactive)
8 | C/C(=N\Nc1ncnc2sc(C)c(C)c12)c1ccccn1 | 194% (inactive) | 112 | 175 | 434% (active) | 395 | 967% (active) | 107% (inactive) | 449% (active) | 118 | 921 | – | –
9 | Cc1ccc(S(=O)(=O)N(Cc2ccc(F)cc2)Cc2ccco2)cc1 | 97.6% (inactive) | 96.7 | 97.7 | 102% (inactive) | 104 | 103% (inactive) | 97.9% (inactive) | 97.2% (inactive) | 99.3 | 98.2 | 105 | –
10 | O=C(c1ccc2c(c1)OCO2)N1CCN(c2ccccc2)CC1 | 98.2% (inactive) | 97.1 | 94 | 96.7% (inactive) | – | 98.3% (inactive) | 98% (inactive) | 99.7% (inactive) | – | – | 104 | –
11 | CCCc1cc(NCc2ccccn2)n2nc(C)c(-c3ccccc3)c2n1 | 108% (inactive) | 88 | 91.2 | 172% (active) | 148 | 143% (inactive) | 107% (inactive) | 92.6% (inactive) | 81.7 | 77.3 | – | –
12 | O=C(CCC(F)(F)F)N1CCC(CO)(CCc2ccccc2)CC1 | 102% (inactive) | 99.8 | 102 | 91.4% (inactive) | 92.1 | 102% (inactive) | 101% (inactive) | 107% (inactive) | 106 | 106 | 95.6 | –
13 | Cc1cc(O)ccc1NC(=O)c1ccccc1 | 98.4% (inactive) | 98.4 | 95.6 | 96.7% (inactive) | – | 102% (inactive) | 102% (inactive) | 98.3% (inactive) | – | – | 92.8 | –
14 | COc1ccc(N2CCN(C(=O)c3ccccc3)CC2)c([N+](=O)[O-])c1 | 101% (inactive) | 98.8 | 103 | 106% (inactive) | 108 | 107% (inactive) | 102% (inactive) | 91.5% (inactive) | 93.8 | 96.8 | 104 | –
15 | O=C(Nc1ccccc1)c1nnsc1S(=O)(=O)c1ccc(Cl)cc1 | 73.3% (inactive) | 87.8 | 61.5 | 164% (active) | 206 | 144% (inactive) | 87.7% (inactive) | 95.5% (inactive) | 93.6 | 84.3 | 92.8 | 1.31 (inactive)
16 | O=C1Oc2ccccc2C(=O)/C1=C/c1ccccc1O | 91.3% (inactive) | 89.3 | 80.2 | 394% (active) | 373 | 105% (inactive) | 91% (inactive) | 79.8% (inactive) | 91.7 | 67.7 | 246 | 0.71 (inactive)
17 | Oc1c(CN2CCN(c3ccc(F)cc3)CC2)cc(Cl)c2cccnc12 | 101% (inactive) | 102 | 94.3 | 264% (active) | 245 | 187% (active) | 104% (inactive) | 141% (inactive) | 159 | 125 | 253 | 0.21 (inactive)
18 | CCCc1[nH]nc2c1C(c1ccccc1OC)C(C#N)=C(N)O2 (stereo unspecified) | 98% (inactive) | 94.4 | 94.3 | 116% (inactive) | 100 | 120% (inactive) | 102% (inactive) | 115% (inactive) | 121 | 112 | – | –
19 | O=c1[nH]c(-c2ccccn2)nc(C(F)(F)F)c1Br | 110% (inactive) | 102 | 101 | 247% (active) | 219 | 118% (inactive) | 91.2% (inactive) | 112% (inactive) | 106 | 103 | – | –
20 | Cc1[nH][nH]c(=O)c1C(c1ccc(-c2ccc(Cl)cc2)o1)c1c(C)[nH][nH]c1=O | 101% (inactive) | 102 | 99.8 | 188% (active) | 179 | 114% (inactive) | 103% (inactive) | 101% (inactive) | 102 | 95.6 | 179 | 0.2 (inactive)
21 | Cc1cccn2c(=O)c3cc(C(=O)NCCc4ccccc4)c(=N)n(CCCn4ccnc4)c3nc12 | 95.8% (inactive) | 94.7 | 95 | 96.5% (inactive) | 92.3 | 103% (inactive) | 98.6% (inactive) | 100% (inactive) | 99.3 | 97.1 | – | –
22 | O=C1C=CC(=O)N1c1ccc(N2CCCCC2)cc1 | 75.5% (inactive) | 86.8 | 63.8 | 220% (active) | 218 | 87.8% (inactive) | 79.9% (inactive) | 104% (inactive) | 97.2 | 89 | 99.2 | 0.41 (inactive)
23 | Nc1c(C(=O)c2cccs2)sc2nsc(SCCN3CCCCC3)c12 | 114% (inactive) | 110 | 118 | 142% (inactive) | 158 | 241% (active) | 107% (inactive) | 160% (active) | 149 | 173 | 128 | 17.9 (inactive)
24 | CCN1/C(=C/C(C)=C/c2sc3ccccc3[n+]2CC)Sc2ccccc21 | 79.8% (inactive) | 61.3 | 72.1 | 243% (active) | 211 | 133% (inactive) | 101% (inactive) | 100% (inactive) | 83.4 | 97.7 | – | –
25 | CCn1c(/C=C/c2ccc([N+](=O)[O-])o2)nc2ccccc2c1=O | 144% (inactive) | 143 | 135 | 347% (active) | 334 | 418% (active) | 131% (inactive) | 278% (active) | 289 | 251 | 336 | 108 (active)
26 | COC(=O)CNc1c(-c2ccccn2)nc2ccc(Br)cn12 | 100% (inactive) | 103 | 100 | 96.7% (inactive) | 96.1 | 102% (inactive) | 98.7% (inactive) | 107% (inactive) | 106 | 104 | 96 | –
